± gives the standard deviation of the averaged measurements. In all, about 33,000 sequences were measured (“E-score (dimensionless, -0.5 to 0.5)”: median about -0.046, highest 2% from about 0.36 on). The full list was thinned out, with the highest values kept by preference.
System: T1, SpTbr T-box DNA-binding domain (GST fusion)
T1 sequence: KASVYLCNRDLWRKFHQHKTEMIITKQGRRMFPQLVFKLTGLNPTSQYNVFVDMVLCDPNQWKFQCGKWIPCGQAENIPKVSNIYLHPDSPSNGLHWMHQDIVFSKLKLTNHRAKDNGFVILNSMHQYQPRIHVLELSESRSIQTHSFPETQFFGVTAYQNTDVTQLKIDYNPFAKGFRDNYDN
Assay: PBM E-score of 8-mer (E-score (dimensionless, -0.5 to 0.5)); Tbr is Tbrain of the sea star Patiria miniata (Pm) or the sea urchin Strongylocentrotus purpuratus (Sp); higher = stronger binding preference
Conditions: the construct has about 5 more residues each side
Procedure, shortened: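 Using the Universal PBM Analysis Suite, every ungapped 8-mer received an enrichment E-score averaged over duplicate arrays. Probe intensities came from double-stranded Universal Agilent oligonucleotide arrays incubated with 200 nM GST-fused Tbr T-box DNA-binding domain in PBS (pH 7.5). That protein was expressed in BL21 E. coli at 20 °C and purified by glutathione affinity chromatography.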

Row | Sequence | PBM E-score of 8-mer
1 | CACAACAA | 0.285 ± 0.028
2 | CACACACA | 0.3384 ± 0.00066
3 | ATCGCAGC | 0.0579 ± 0.024
4 | AACAATTA | 0.0621 ± 0.089
5 | AACACTCG | 0.193 ± 0.0083
6 | AGTGAGAG | 0.3 ± 0.0092
7 | CACAGGTA | 0.141 ± 0.0043
8 | AACCCCTG | -0.108 ± 0.043
9 | ACCACCTC | 0.343 ± 0.046
10 | CTCGCAAG | 0.204 ± 0.032
11 | GTGCCAAC | 0.4114 ± 0.0035
12 | ACAGTTGA | 0.2 ± 0.059
13 | CTAACACC | 0.464 ± 0.005
14 | GAAGGTGC | 0.41 ± 0.019
15 | GACATTGC | 0.0656 ± 0.018
16 | AAACTGAG | -0.1 ± 0.018
17 | AGACACCG | 0.0814 ± 0.026
18 | TCGCAAAA | 0.132 ± 0.0091
19 | CACCTACG | 0.373 ± 0.0055
20 | CCGCGAAC | 0.338 ± 0.0083
21 | AAAAAAGT | -0.074 ± 0.11
22 | GGGCGCGA | 0.422 ± 0.031

Row | Sequence | PBM E-score of 8-mer
23 | ATGAGAAA | -0.221 ± 0.031
24 | ATGGGAAC | -0.109 ± 0.011
25 | GAGCCAGC | 0.0706 ± 0.066
26 | AACCTGGC | 0.0794 ± 0.017
27 | AGCTTTGA | -0.239 ± 0.067
28 | CTGTTGTA | 0.0999 ± 0.01
29 | CCGTGAAA | 0.245 ± 0.022
30 | AAGGTGCA | 0.35 ± 0.01
31 | GGTCTCAC | 0.3458 ± 0.0029
32 | GTTCCTCA | -0.0698 ± 0.064
33 | CAGTGCTC | 0.0319 ± 0.0026
34 | ATTAGCAA | -0.0446 ± 0.11
35 | CATCGATA | -0.00022 ± 0.06
36 | AACTGTGG | 0.128 ± 0.0018
37 | ACCCCCTC | -0.0672 ± 0.037
38 | GGTGACTA | 0.196 ± 0.039
39 | AAATGTGC | 0.151 ± 0.076
40 | ATGCTAAC | 0.0372 ± 0.018
41 | CGTGTGTA | 0.096 ± 0.044
42 | GCGTGTCA | 0.313 ± 0.024
43 | ACTCTTCT | -0.224 ± 0.0037
44 | CGTGACAC | 0.38 ± 0.015

Row | Sequence | PBM E-score of 8-mer
45 | ACGGTGAT | 0.115 ± 0.028
46 | CAGAGTTC | -0.129 ± 0.032
47 | CGCGAAAA | 0.347 ± 0.04
48 | AGGTGTCG | 0.486 ± 0.008
49 | CGCGAAAC | 0.344 ± 0.0048
50 | TGTGAGAA | 0.4336 ± 0.0026
51 | GAACGCCC | 0.138 ± 0.0086
52 | CCCATCAC | 0.189 ± 0.031
53 | AGGTGCTG | 0.4215 ± 0.0039
54 | AATAGGTG | 0.374 ± 0.03
55 | GGGCGAGA | 0.222 ± 0.0041
56 | ACACCTAA | 0.4637 ± 0.0015
57 | GTCAAGGA | -0.0692 ± 0.085
58 | CACAACCA | 0.133 ± 0.025
59 | CGGCGCCC | 0.0161 ± 0.043
60 | ATACTAGA | -0.222 ± 0.11
61 | CGTGTCGA | 0.264 ± 0.013
62 | ACTGCCTA | -0.14 ± 0.028
63 | GATATAGC | 0.118 ± 0.023
64 | AAGGGTGA | 0.136 ± 0.04
65 | ACCGCTGC | 0.0922 ± 0.006
66 | CAGTGTTC | 0.0165 ± 0.024

Row | Sequence | PBM E-score of 8-mer
67 | ATCGCACG | 0.345 ± 0.027
68 | CGCGCCTA | 0.356 ± 0.037
69 | CCTGACAA | 0.153 ± 0.0094
70 | TAAGGCTA | -0.149 ± 0.077
71 | AGTGTTAG | 0.3895 ± 0.00056
72 | AGCTGTGA | 0.393 ± 0.0083
73 | AGGTTTGC | -0.0997 ± 0.11
74 | CACCAATG | 0.179 ± 0.0061
75 | GCTTCACA | 0.347 ± 0.013
76 | CAAGGATA | -0.175 ± 0.043
77 | GCGACAAC | 0.369 ± 0.007
78 | ACTAACAC | 0.402 ± 0.0071
79 | CGCTAACC | 0.19 ± 0.0091
80 | CGCTTCAC | 0.235 ± 0.042
81 | CGGCCAAA | -0.0415 ± 0.0054
82 | GCACCTTA | 0.404 ± 0.026
83 | CGTGACGA | 0.311 ± 0.029
84 | CGACACCG | 0.257 ± 0.037
85 | AGGCGCGA | 0.471 ± 0.0037
86 | ACGGTGTC | 0.271 ± 0.051
